# Measured values from the supplement of paper PMC9446081.
# ± gives the standard deviation of the averaged measurements.
# Experiments:
# Experiment in all cases: relative enzymatic activity vs untreated control (fraction); higher = less inhibition
# Conditions in all cases: 100 µM; incubation time: 2 h at 37 C
# DNA gyrase = tested on: DNA gyrase
# Protocol: (§1)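 In vitro enzymatic inhibition assays (ProFoldin kits) for 12 purified essential E. coli enzymes or complexes, each treated with 218 active antibacterial compounds at 100 µM for 2 h at 37°C. Read-outs were fluorescence or absorbance (phosphate detection, dye binding), converted to activity via standard curves and expressed relative to untreated DMSO controls.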
# DNA helicase = DNA helicase (UniProt P0ACB1)
# DNA helicase, sequence (P0ACB1 whole entry): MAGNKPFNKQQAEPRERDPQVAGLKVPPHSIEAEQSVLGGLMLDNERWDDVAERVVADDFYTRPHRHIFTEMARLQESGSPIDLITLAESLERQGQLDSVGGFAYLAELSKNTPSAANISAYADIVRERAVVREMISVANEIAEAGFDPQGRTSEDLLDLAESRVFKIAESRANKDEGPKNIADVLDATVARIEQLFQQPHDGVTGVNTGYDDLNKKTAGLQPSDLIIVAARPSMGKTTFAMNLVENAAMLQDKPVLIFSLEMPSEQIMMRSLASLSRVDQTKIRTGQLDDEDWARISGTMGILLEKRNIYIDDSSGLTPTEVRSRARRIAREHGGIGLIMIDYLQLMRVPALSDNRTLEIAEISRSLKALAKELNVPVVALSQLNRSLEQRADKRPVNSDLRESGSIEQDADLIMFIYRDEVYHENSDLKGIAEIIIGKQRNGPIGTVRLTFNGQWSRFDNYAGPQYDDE
# Protocol: as §1
# DNA ligase = DNA ligase (UniProt B1XA82)
# DNA ligase, sequence (B1XA82 whole entry): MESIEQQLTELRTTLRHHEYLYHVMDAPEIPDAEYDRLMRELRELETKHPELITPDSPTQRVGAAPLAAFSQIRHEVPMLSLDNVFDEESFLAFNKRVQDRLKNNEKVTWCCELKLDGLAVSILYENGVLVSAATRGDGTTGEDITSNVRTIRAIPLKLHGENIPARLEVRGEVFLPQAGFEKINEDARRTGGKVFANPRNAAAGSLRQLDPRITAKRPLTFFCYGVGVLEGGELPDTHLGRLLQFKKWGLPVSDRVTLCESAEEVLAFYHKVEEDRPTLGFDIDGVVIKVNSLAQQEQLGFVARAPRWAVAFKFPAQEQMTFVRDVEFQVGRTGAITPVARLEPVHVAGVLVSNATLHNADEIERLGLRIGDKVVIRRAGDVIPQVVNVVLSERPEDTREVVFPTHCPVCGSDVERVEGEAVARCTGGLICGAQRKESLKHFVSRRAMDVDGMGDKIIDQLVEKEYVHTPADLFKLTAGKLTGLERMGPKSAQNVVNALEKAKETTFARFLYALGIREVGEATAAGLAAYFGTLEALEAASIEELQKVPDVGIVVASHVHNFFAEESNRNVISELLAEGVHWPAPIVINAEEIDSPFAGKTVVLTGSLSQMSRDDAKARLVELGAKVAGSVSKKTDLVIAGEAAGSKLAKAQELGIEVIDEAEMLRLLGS
# Protocol: as §1
# DNA polymerase = DNA polymerase (UniProt P10443)
# DNA polymerase, sequence (P10443 whole entry): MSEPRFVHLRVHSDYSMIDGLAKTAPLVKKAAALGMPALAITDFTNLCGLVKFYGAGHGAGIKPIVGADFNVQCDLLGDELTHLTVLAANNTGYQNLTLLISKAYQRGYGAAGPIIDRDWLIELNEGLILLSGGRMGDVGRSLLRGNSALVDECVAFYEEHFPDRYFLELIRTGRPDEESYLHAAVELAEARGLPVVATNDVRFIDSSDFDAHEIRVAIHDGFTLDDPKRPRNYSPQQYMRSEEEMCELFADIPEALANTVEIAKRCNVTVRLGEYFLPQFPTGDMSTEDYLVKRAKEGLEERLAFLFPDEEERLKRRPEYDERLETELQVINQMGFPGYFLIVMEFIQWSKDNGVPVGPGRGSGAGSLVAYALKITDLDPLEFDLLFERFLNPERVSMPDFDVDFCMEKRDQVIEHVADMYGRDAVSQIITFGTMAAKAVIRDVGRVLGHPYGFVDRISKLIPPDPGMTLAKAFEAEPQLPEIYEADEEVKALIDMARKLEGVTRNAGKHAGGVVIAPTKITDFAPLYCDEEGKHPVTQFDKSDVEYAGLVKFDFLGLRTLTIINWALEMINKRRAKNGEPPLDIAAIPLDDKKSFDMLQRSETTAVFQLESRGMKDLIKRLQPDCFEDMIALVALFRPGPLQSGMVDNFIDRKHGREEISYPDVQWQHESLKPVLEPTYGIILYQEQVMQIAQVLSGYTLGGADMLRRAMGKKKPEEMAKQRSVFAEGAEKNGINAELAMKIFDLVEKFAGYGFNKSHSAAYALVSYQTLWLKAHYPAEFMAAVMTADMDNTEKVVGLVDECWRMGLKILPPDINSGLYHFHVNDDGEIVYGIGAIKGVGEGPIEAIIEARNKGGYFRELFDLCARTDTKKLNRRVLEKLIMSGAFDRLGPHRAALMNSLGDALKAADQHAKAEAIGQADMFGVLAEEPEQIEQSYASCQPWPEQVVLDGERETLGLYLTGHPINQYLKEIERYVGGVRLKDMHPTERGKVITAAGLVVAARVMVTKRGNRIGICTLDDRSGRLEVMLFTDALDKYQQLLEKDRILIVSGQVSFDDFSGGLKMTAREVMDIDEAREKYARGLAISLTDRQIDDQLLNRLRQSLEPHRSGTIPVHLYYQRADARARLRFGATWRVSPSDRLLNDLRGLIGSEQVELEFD
# Protocol: as §1
# DNA primase = DNA primase (UniProt P0ABS7)
# DNA primase, sequence (P0ABS7 whole entry): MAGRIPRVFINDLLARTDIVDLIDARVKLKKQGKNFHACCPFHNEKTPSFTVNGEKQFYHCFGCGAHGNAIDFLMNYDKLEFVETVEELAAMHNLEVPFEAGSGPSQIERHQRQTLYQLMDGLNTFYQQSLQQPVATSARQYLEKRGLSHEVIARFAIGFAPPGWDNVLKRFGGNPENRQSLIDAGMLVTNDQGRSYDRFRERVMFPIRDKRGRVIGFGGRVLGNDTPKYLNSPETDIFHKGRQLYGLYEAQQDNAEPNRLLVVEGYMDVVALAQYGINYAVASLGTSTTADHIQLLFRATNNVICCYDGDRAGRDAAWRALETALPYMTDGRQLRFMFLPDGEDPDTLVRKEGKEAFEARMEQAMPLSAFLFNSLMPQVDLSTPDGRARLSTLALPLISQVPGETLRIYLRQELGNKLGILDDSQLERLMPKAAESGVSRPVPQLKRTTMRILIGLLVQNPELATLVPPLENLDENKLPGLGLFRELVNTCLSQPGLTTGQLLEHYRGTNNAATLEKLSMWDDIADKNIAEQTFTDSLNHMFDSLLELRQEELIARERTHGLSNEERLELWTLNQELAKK
# Protocol: as §1
# GlmU = GlmU (UniProt A7ZTU1)
# GlmU, sequence (A7ZTU1 whole entry, looked up): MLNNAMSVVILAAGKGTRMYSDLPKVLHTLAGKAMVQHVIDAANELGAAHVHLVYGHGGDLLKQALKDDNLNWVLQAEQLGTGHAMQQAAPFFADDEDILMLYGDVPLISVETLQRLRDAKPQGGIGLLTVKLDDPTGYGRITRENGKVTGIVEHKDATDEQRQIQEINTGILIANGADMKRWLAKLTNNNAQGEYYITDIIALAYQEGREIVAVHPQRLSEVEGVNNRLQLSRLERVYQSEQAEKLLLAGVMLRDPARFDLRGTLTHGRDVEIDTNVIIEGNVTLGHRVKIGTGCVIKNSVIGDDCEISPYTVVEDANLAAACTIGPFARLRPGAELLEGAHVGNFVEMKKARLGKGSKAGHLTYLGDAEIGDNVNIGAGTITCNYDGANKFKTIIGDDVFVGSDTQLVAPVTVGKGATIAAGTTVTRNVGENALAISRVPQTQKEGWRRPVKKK
# Protocol: as §1
# Guanlyate kinase = Guanlyate kinase (UniProt Q0TBG1)
# Guanlyate kinase, sequence (Q0TBG1 whole entry): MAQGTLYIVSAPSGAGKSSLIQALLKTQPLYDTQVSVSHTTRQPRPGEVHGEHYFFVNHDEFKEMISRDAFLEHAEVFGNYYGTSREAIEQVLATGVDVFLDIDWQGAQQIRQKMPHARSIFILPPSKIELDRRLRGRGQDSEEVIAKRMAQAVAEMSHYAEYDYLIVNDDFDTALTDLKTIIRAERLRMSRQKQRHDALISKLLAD
# Protocol: as §1
# MurA = MurA (UniProt Q3YX52)
# MurA, sequence (Q3YX52 whole entry): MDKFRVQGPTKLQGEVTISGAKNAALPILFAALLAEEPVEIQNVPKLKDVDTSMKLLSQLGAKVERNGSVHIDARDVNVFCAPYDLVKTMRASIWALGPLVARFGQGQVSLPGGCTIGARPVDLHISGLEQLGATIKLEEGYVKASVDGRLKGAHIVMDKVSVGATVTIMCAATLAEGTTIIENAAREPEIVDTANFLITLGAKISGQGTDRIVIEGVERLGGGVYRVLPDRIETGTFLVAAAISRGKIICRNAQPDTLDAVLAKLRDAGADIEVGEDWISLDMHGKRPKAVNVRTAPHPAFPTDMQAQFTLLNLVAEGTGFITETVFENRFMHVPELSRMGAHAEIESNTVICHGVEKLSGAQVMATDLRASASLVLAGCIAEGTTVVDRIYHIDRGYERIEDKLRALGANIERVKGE
# Protocol: as §1
# MurD = molecular target: T1, MurD (UniProt P14900)
# T1 sequence (whole entry): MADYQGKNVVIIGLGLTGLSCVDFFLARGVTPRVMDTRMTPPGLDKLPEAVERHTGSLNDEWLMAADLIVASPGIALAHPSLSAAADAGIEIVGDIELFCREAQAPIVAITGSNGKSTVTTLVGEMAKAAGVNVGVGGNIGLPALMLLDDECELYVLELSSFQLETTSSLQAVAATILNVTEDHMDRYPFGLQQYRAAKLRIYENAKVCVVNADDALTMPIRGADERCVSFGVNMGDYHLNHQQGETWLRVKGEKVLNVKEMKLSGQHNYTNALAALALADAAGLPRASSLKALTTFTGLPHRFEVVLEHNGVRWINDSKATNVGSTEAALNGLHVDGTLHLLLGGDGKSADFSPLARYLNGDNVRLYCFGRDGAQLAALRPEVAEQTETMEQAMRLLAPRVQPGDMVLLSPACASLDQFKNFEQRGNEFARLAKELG
# Protocol: as §1
# MurF = molecular target: T2, MurF (UniProt P11880)
# T2 sequence (whole entry): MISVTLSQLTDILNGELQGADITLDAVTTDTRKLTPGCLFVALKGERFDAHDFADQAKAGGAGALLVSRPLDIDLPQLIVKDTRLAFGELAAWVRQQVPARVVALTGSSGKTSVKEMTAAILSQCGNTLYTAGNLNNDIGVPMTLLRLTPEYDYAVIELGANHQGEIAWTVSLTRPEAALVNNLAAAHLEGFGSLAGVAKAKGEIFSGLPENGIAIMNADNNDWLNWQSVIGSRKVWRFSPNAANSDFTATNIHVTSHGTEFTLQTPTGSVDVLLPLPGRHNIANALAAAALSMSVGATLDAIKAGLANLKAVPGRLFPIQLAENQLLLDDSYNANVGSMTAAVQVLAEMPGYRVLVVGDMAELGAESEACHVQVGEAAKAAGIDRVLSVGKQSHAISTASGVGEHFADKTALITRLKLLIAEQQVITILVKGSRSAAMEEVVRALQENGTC
# Protocol: as §1
# RNA polymerase = tested on: RNA polymerase
# Protocol: as §1
# MurC = MurC (UniProt C4ZRI6)
# MurC, sequence (C4ZRI6 whole entry, looked up): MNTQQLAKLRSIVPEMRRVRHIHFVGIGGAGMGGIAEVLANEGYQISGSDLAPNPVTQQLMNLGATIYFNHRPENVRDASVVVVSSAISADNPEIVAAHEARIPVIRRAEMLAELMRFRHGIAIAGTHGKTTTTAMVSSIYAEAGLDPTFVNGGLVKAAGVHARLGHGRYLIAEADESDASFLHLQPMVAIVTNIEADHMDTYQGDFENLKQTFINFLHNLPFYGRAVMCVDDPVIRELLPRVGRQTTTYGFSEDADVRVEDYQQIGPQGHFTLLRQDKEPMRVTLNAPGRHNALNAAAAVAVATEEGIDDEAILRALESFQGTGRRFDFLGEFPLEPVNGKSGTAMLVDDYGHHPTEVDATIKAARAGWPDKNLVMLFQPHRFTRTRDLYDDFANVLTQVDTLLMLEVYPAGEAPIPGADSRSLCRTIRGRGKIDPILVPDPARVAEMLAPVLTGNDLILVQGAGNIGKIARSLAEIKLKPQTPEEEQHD
# Protocol: as §1
SMILES,relative enzymatic activity (DNA gyrase),relative enzymatic activity (DNA helicase),relative enzymatic activity (DNA ligase),relative enzymatic activity (DNA polymerase),relative enzymatic activity (DNA primase),relative enzymatic activity (GlmU),relative enzymatic activity (Guanlyate kinase),relative enzymatic activity (MurA),relative enzymatic activity (MurD),relative enzymatic activity (MurF),relative enzymatic activity (RNA polymerase),relative enzymatic activity (MurC)
CCC(C)CCCCC(=O)NC(CCN)C(=O)NC(C(=O)NC(CCN)C(=O)NC1CCNC(=O)C(C(C)O)NC(=O)C(CCN)NC(=O)C(CCN)NC(=O)C(CC(C)C)NC(=O)C(Cc2ccccc2)NC(=O)C(CCN)NC1=O)C(C)O.O=S(=O)(O)O (centres undefined),1.09 ± 0.019,0.653 ± 0.23,0.982 ± 0.031,1.36 ± 0.48,0.688 ± 0.15,1.037 ± 0.0054,0.9729 ± 0.0096,0.649 ± 0.024,0.639 ± 0.43,0.894 ± 0.25,0.892 ± 0.046,
NC(=O)NN=Cc1ccc([N+](=O)[O-])o1,0.958 ± 0.23,0.58 ± 0.06,1.11 ± 0.018,1.32 ± 0.48,0.739 ± 0.24,0.955 ± 0.085,0.897 ± 0.13,0.491 ± 0.15,0.559 ± 0.37,0.933 ± 0.28,0.8 ± 0.09,1.05 ± 0.014
N[C@@H]1[C@H]2CN(c3nc4c(cc3F)c(=O)c(C(=O)O)cn4-c3ccc(F)cc3F)C[C@@H]12,0.0708 ± 0.1,0.354 ± 0.0078,1.04 ± 0.084,1.14 ± 0.23,0.689 ± 0.063,0.912 ± 0.029,0.937 ± 0.033,0.596 ± 0.17,0.555 ± 0.39,0.928 ± 0.22,0.783 ± 0.071,0.885 ± 0.015
CN1CCN(c2c(F)cc3c(=O)c(C(=O)O)cn4c3c2OCN4C)CC1,0.115 ± 0.16,0.53713 ± 0.00022,0.908 ± 0.041,1.17 ± 0.21,0.86 ± 0.01,0.97 ± 0.023,0.958 ± 0.14,0.585 ± 0.19,0.624 ± 0.43,1.17 ± 0.022,0.816 ± 0.086,0.954 ± 0.1
COC1(NC(=O)C2SC(=C(C(N)=O)C(=O)O)S2)C(=O)N2C(C(=O)O)=C(CSc3nnnn3C)CSC21 (centres undefined),0.705 ± 0.46,0.463 ± 0.027,1.47 ± 0.23,1.18 ± 0.25,0.683 ± 0.18,0.99 ± 0.066,0.994 ± 0.02,0.0627 ± 0.021,0.618 ± 0.43,0.974 ± 0.2,0.871 ± 0.07,0.978 ± 0.098
CON=C1CN(c2nc3c(cc2F)c(=O)c(C(=O)O)cn3C2CC2)CC1CN.CS(=O)(=O)O (centres undefined),0.058 ± 0.082,0.479 ± 0.14,1.09 ± 0.24,1.26 ± 0.31,0.805 ± 0.059,0.919 ± 0.027,0.856 ± 0.23,0.4853 ± 0.00068,0.503 ± 0.35,0.919 ± 0.19,0.88 ± 0.012,0.669 ± 0.18
N[C@@H](C(=O)N[C@@H]1C(=O)N2C(C(=O)O)=C(Cl)CS[C@H]12)c1ccccc1,0.759 ± 0.31,0.537 ± 0.076,1.02 ± 0.078,1.1 ± 0.25,0.801 ± 0.021,0.911 ± 0.035,0.87 ± 0.074,0.168 ± 0.067,0.579 ± 0.39,0.954 ± 0.21,0.766 ± 0.036,0.902 ± 0.062
CC1CCc2cc(F)cc3c(=O)c(C(=O)O)cn1c23 (centres undefined),0.0609 ± 0.086,0.593 ± 0.15,0.937 ± 0.35,1.41 ± 0.53,0.655 ± 0.13,0.9984 ± 0.0089,1.03 ± 0.1,0.715 ± 0.16,0.568 ± 0.39,0.97 ± 0.2,1.04 ± 0.22,1.01 ± 0.053
CCCCCCCCCCCCC[N+](C)(C)Cc1ccccc1,0.675 ± 0.95,0.0123 ± 0.0012,0.955 ± 0.043,1.04 ± 0.27,0.787 ± 0.099,0.0868 ± 0.0048,0.396 ± 0.0083,0.0305 ± 0.016,0.0614 ± 0.011,0.177 ± 0.064,0.919 ± 0.13,0.106 ± 0.027
CO/N=C(\C(=O)N[C@@H]1C(=O)N2C(C(=O)O)=C(C)CS[C@H]12)c1csc(N)n1,0.614 ± 0.47,0.628 ± 0.2,0.904 ± 0.086,0.906 ± 0.062,0.822 ± 0.035,1.018 ± 0.0077,0.836 ± 0.015,0.479 ± 0.18,0.613 ± 0.43,0.979 ± 0.21,0.826 ± 0.098,0.884 ± 0.037
COc1c(N2CC3CCCNC3C2)c(F)cc2c(=O)c(C(=O)O)cn(C3CC3)c12.Cl (centres undefined),0.0344 ± 0.049,0.559 ± 0.16,1.22 ± 0.1,1.13 ± 0.18,0.682 ± 0.17,0.986 ± 0.039,0.825 ± 0.096,0.795 ± 0.041,0.597 ± 0.41,0.94 ± 0.19,0.868 ± 0.083,
COC1=C(N)C(=O)c2nc(-c3nc(C(=O)O)c(C)c(-c4ccc(OC)c(OC)c4O)c3N)ccc2C1=O,0.611 ± 0.34,0.19 ± 0.014,0.732 ± 0.11,1.03 ± 0.48,0.602 ± 0.05,0.789 ± 0.23,0.6758 ± 0.0058,0.072 ± 0.019,0.596 ± 0.39,1 ± 0.23,0.291 ± 0.026,
CON=C(C(=O)NC1C(=O)N2C(C(=O)O)=C(CSC(=O)c3ccco3)CSC12)c1csc(N)n1.Cl (centres undefined),0.933 ± 0.033,0.388 ± 0.053,1.07 ± 0.033,0.476 ± 0.67,0.657 ± 0.15,0.844 ± 0.063,0.949 ± 0.12,0.0647 ± 0.013,0.551 ± 0.37,0.95 ± 0.2,0.832 ± 0.051,
O=[N+]([O-])c1ccc(O)c2ncccc12,0.501 ± 0.24,0.584 ± 0.12,0.808 ± 0.033,0.979 ± 0.076,0.759 ± 0.023,1.03 ± 0.047,0.765 ± 0.026,0.291 ± 0.12,0.588 ± 0.39,0.989 ± 0.21,0.7483 ± 0.0011,1.046 ± 0.004
CC(C)(O/N=C(\C(=O)N[C@@H]1C(=O)N2C(C(=O)O)=C(C[n+]3ccccc3)CS[C@H]12)c1csc(N)n1)C(=O)O,0.662 ± 0.56,0.577 ± 0.24,0.86 ± 0.088,1.1 ± 0.22,0.791 ± 0.01,1.01 ± 0.032,0.94 ± 0.075,0.0696 ± 0.019,0.613 ± 0.43,0.935 ± 0.24,0.829 ± 0.16,
CS(=O)(=O)c1ccc(C(O)C(CF)NC(=O)C(Cl)Cl)cc1 (centres undefined),0.854 ± 0.44,0.577 ± 0.2,1.21 ± 0.24,1.29 ± 0.35,0.8787 ± 0.0014,0.977 ± 0.042,0.976 ± 0.14,0.796 ± 0.099,0.575 ± 0.38,0.945 ± 0.21,0.916 ± 0.026,1.04 ± 0.036
CCN1CCN(C(=O)NC(C(=O)NC2C(=O)N3C2SC(C)(C)C3C(=O)[O-])c2ccccc2)C(=O)C1=O.[Na+] (centres undefined),0.801 ± 0.4,0.634 ± 0.2,1.1 ± 0.11,1.32 ± 0.43,0.757 ± 0.24,0.886 ± 0.12,0.965 ± 0.12,0.612 ± 0.16,0.587 ± 0.41,0.938 ± 0.29,0.916 ± 0.077,0.951 ± 0.086
